Measured values: PubChem BioAssay (NCI)
This is part of a sample that, as a whole, favours compounds with a hit. Of some 83,000 tested, about 20% had one in any assay.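 For each line, cells grew in 96-well plates with the test compound present at a single concentration for 48 hours.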 The source made the active and inactive calls. How the source made its calls: active means growth percent below 10; inactive means the rest.

How the values were obtained:
Experiment in all cases: NCI-60 one-dose screen, 48 h (100 = growth as untreated, 0 = no growth, -100 = all killed)
Settings in all cases: 10 µM unless noted
[1] = tested on: OVCAR-8 ovarian
[2] = tested on: OVCAR-5 ovarian
[3] = tested on: OVCAR-4 ovarian
[4] = tested on: SK-OV-3 ovarian
[5] = tested on: IGROV1 ovarian
[6] = tested on: OVCAR-3 ovarian
[7] = tested on: HS 578T breast
[8] = tested on: NCI/ADR-RES ovarian
[9] = tested on: T-47D breast

Measured: growth

Fc1ccc(-c2cc3nc(C(Cl)Cl)nc(-c4ccc(Cl)cc4)n3n2)cc1
active: [2] -4.91% | [3] -9.93% | [4] -16.6% | [6] -31.9% | [7] 8.56%
inactive: [1] 19% | [5] 44.5% | [8] 20.3% | [9] 37.4%

COc1ccc(NC(=O)c2sc3nc(-c4cnccn4)cc(-c4cccs4)c3c2N)cc1
inactive: [1] 71.7% | [2] 93.1% | [3] 82.1% | [5] 86.3% | [6] 76.8% | [7] 73.7% | [8] 78.2% | [9] 67.8%

COc1ccc2[nH]cc(-c3cc(N)n4nc(-c5c[nH]c6ccc(OC)cc56)cc4n3)c2c1
inactive: [4] 144% | [5] 44.5% | [6] 103% | [7] 121% | [8] 88.6%
active: [1] -62.6% | [2] 8.81% | [3] -8.27% | [9] -21.7%

N#Cc1c(-c2ccc(Cl)cc2)nc2c(-c3ccccc3)c(Nc3ccccc3)nn2c1N
active: [3] -7.41%
inactive: [1] 48.6% | [2] 67.4% | [5] 56.4% | [6] 58.4% | [7] 37.3% | [8] 38.9% | [9] 52.9%

N#Cc1nc(-c2ccccc2)oc1S(=O)(=O)N1CCCCC1
inactive: [1] 89.9% | [2] 102% | [3] 101% | [4] 132% | [5] 19.9% | [7] 106% | [8] 99.3% | [9] 49.9%
active: [6] -54.2%

Cn1cc(-c2cc(N)n3nc(-c4cn(C)c5ccc(F)cc45)cc3n2)c2cc(F)ccc21
inactive: [1] 20% | [2] 88.5% | [3] 23.6% | [5] 42.7% | [7] 18.5% | [8] 66.5% | [9] 22.5%
active: [6] -0.991%

O=C(CSc1nc2sc3c(c2c(=O)n1-c1ccc(Cl)cc1)CCCC3)NNC(=O)Nc1cccc(C(F)(F)F)c1
active: [6] 5.17%
inactive: [2] 52.6% | [3] 22.5% | [4] 62.1% | [5] 24.4% | [7] 56.9% | [8] 32.2% | [9] 13.2%

CCN1C(=S)N(CC)C2C1N=C(SC)N2/N=C/C=C/c1ccccc1[N+](=O)[O-] (stereo unspecified)
inactive: [1] 84.7% | [2] 98.2% | [3] 83.6% | [4] 109% | [5] 106% | [6] 121% | [7] 88.1% | [8] 94.3% | [9] 88.4%

O=C(N/N=C/c1cccs1)c1[nH]c2ccc(Br)cc2c1-c1ccccc1
active: [1] 3.38%
inactive: [2] 46.1% | [3] 72.2% | [4] 36% | [5] 18% | [6] 21.5% | [7] 27.2% | [8] 17.8% | [9] 68.4%

O=C(CSc1nc2sc3c(c2c(=O)n1-c1ccc(Cl)cc1)CCCC3)N/N=C/c1ccc(F)cc1
inactive: [1] 96.7% | [2] 106% | [3] 89.8% | [4] 116% | [5] 104% | [6] 133% | [7] 115% | [8] 104% | [9] 109%

O=C(CSc1nc2sc3c(c2c(=O)n1-c1ccc(Cl)cc1)CCCC3)NNC(=O)Nc1ccc(Cl)c(C(F)(F)F)c1
active: [6] 4.44% | [9] -34.2%
inactive: [1] 27.2% | [2] 49.4% | [3] 16% | [4] 74.9% | [5] 29.7% | [7] 69.4% | [8] 61%

CCOC(=O)c1c(Nc2ccccc2)nn2c(N)c(C#N)c(-c3ccccc3)nc12
inactive: [2] 109% | [3] 82.5% | [4] 108% | [5] 90.2% | [6] 94.5% | [7] 75.2% | [8] 88.7% | [9] 55.5%

COc1cc(/C=C/C(=O)c2cc(OC)c(OC)c(OC)c2)ccc1OCc1ccc(F)cc1
inactive: [1] 15.4% | [2] 57.7% | [3] 46.9% | [5] 40.7% | [6] 38.2% | [7] 89.7% | [8] 20% | [9] 38.3%

CSc1ccc2c(c1)N(C(=O)/C(C#N)=C/c1c[nH]c3ccccc13)c1ccccc1S2
inactive: [1] 52.4% | [2] 63.1% | [3] 59.5% | [5] 40.2% | [6] 37.5% | [7] 37.8% | [9] 29.9%

Cc1cccc(/C=C/c2nn3c(-c4ccco4)nnc3s2)c1
inactive: [1] 100% | [2] 98.2% | [3] 98.7% | [5] 98.6% | [6] 110% | [7] 106% | [8] 91.6% | [9] 89.2%
